# Measurements from PubChem BioAssay AID1259420 (Broad Institute, 2018).
# “And” between values parts separate entries of the source, which are not always exact repeats. Equal entries are not always repeated. Hit rate of the full screen: of about 1,000 compounds, about 250 (25%) were called active. Roughly 31% stayed inconclusive and do not appear here. The list is a sample of the results. Entries with a potency or affinity are not part of this list. Unmarked numbers belong to inactive results. No rule for the calls is given here.
# Experiment: compound activity on host-cell Toxoplasma growth – dose response (AID 1259420);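 also: host cells were HeLa; final incubation lasted 72 hours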
# Settings: Toxoplasma gondii growth in host cells, no IFN-gamma
smiles,measurement,setting,value
O=C1CNC[C@@H]2[C@H](c3ccc(C#Cc4cccnc4)cc3)[C@@H](CO)N12,max activity,at 19.5 µM unless noted,-12.5% [at 0.16 µM]
COC1CCCC(C(=O)N2CCC3(CC2)C(=O)Nc2ccc(-c4ccc(C(C)=O)cc4)cc23)C1 (stereo not given),max activity,at 19.5 µM unless noted,-15.4% [at 10 µM]
CC(C)CC#Cc1ccc([C@H]2[C@@H](CO)N3C(=O)CN(C(=O)Nc4cc(F)ccc4F)C[C@H]23)cc1,max activity,at 19.5 µM unless noted,17.1%
CC(C)CC#Cc1ccc([C@@H]2[C@H](CO)N3C(=O)CN(C(=O)c4cccc(F)c4)C[C@@H]23)cc1,max activity,at 19.5 µM unless noted,12.3% [at 1.2 µM]
CC(C)CC#Cc1ccc([C@H]2[C@@H](CO)N3C(=O)CN(C(=O)c4cccc(F)c4)C[C@H]23)cc1,max activity,at 19.5 µM unless noted,19.6%
CC(C)CC#Cc1ccc([C@H]2[C@H]3CN(C(=O)Nc4cc(F)ccc4F)CC(=O)N3[C@H]2CO)cc1,max activity,at 19.5 µM unless noted,31.4%
COc1ccc(CN2CCC3(CC(n4cnnc4)CO3)C2)cc1 (stereo not given),max activity,at 19.5 µM unless noted,41.3%
O=C(Cc1cccnc1)N1CC(=O)N2[C@H](CO)[C@H](c3ccc(C#CC4CCCCC4)cc3)[C@@H]2C1,max activity,at 10 µM,-8.18%
same,max activity,at 19.5 µM,7.75%
O=C(CC(F)(F)F)N1C[C@@H]2[C@H](c3ccccc31)[C@H](CO)N2CC1CCOCC1,max activity,at 19.5 µM unless noted,-6.58% [at 5 µM]
CN(C)C(=O)c1ccc(-c2ccc([C@H]3[C@H](CO)N4C(=O)CN(C(=O)CC5CC5)C[C@@H]34)cc2)cc1,max activity,at 19.5 µM unless noted,-9.43% [at 0.3 µM]
O=C(C1CCCCC1)N1[C@H](CO)[C@@H]2c3ccccc3N(S(=O)(=O)c3ccccc3)C[C@@H]21,max activity,at 19.5 µM unless noted,10.6% [at 5 µM]
CN(C)C(=O)c1cccc(-c2ccc(C3[C@H]4CNC[C@@H]3N4Cc3ccccc3C(F)(F)F)cc2)c1 (stereo not given in full),max activity,at 19.5 µM unless noted,-11.4%
COc1ccc(C#Cc2ccc3c(c2)[C@H]2[C@H](CCN2C(=O)c2cnccn2)[C@H](CO)N3)cc1,max activity,at 19.5 µM unless noted,21.9%
COCC(=O)N1CC(=O)N2[C@H](CO)[C@@H](c3ccc(-c4ccncc4)cc3)[C@H]2C1,max activity,at 19.5 µM unless noted,9.86% [at 2.6 µM]
CC(C)c1ccc(C(=O)N=C(N)N)cc1S(C)(=O)=O,max activity,at 19.5 µM unless noted,-6.61% [at 10 µM]
O=C1CNC[C@H]2[C@@H](c3ccc(C#Cc4cccnc4)cc3)[C@@H](CO)N12,max activity,at 19.5 µM unless noted,-4.61% [at 1.2 µM]
NCCCCCCNS(=O)(=O)c1ccc2c(Cl)cccc2c1,max activity,at 19.5 µM unless noted,-5.19% [at 10 µM]
NC(=O)CN1CCOCCOCCN(CC(N)=O)CCOCC1,max activity,at 19.5 µM unless noted,5.9% [at 5 µM]
COCCN(CCOC)C(=O)c1cc2c(c3ccccc3n2CC2CC2)n1-c1ncccn1,max activity,at 19.5 µM unless noted,18%
CN(C)S(=O)(=O)N1C[C@@H]2CN(Cc3ccoc3)CCO[C@H]2C1,max activity,at 19.5 µM unless noted,-18.6%
COC[C@H]1CN(C)C[C@]12CCN(C(=O)c1cc3ccccc3s1)C2,max activity,at 19.5 µM unless noted,11.6%
O=S1(=O)c2ccccc2OCC2(CCN(Cc3ccccc3)CC2)CN1CC1CC1,max activity,at 19.5 µM unless noted,19.2%
CCN1[C@@H]2CCN(C(=O)CC3CC3)CC[C@@H]2Oc2ccccc2S1(=O)=O,max activity,at 19.5 µM unless noted,19.2% [at 1.2 µM]
O=C(NCc1cncc2c1CCN(Cc1cccc(F)c1)C2)C1CC1,max activity,at 5 µM,9.94%
same,max activity,at 19.5 µM,14%
CC(=O)N1CCN(C(C)C)C(c2nnc3ccc(C(=O)N4CCCC4)cn23)C1 (stereo not given),max activity,at 19.5 µM unless noted,-12.1% [at 10 µM]
Cc1cccc(S(=O)(=O)N2CC[C@@H]3[C@@H](CO)Nc4ccc(-c5ccccc5F)cc4[C@@H]32)c1,max activity,at 19.5 µM unless noted,-19% [at 0.6 µM]
CCC(=O)N1CC[C@@H]2[C@H]1c1cc(C#Cc3ccccc3F)ccc1N[C@@H]2CO,max activity,at 19.5 µM unless noted,-12.6%
O=S(=O)(c1cccc(F)c1)N1CC[C@@H]2[C@H]1c1cc(Br)ccc1N[C@@H]2CO,max activity,at 19.5 µM unless noted,7.04%
COc1ccccc1-c1ccc2c(c1)[C@H]1[C@H](CCN1S(=O)(=O)c1ccc(C)cc1)[C@@H](CO)N2,max activity,at 19.5 µM unless noted,21.4%
COc1ccccc1-c1ccc2c(c1)[C@H]1[C@H](CCN1Cc1ccccc1F)[C@@H](CO)N2,max activity,at 19.5 µM unless noted,20.2%
COC[C@]12CCC[C@@H]1CN(S(=O)(=O)c1cccc(OC)c1)C2,max activity,at 19.5 µM unless noted,17.2%
CN(C)CCN1CCC2(CCCN(C(=O)C3CCOC3)C2)C1=O (stereo not given),max activity,at 19.5 µM unless noted,31.3%
COCC1CN(C(=O)c2ccccc2F)Cc2cnn(CC3CC3)c21 (stereo not given),max activity,at 19.5 µM unless noted,-15.3% [at 10 µM]
Cc1ccccc1-c1ccc([C@@H]2[C@@H](CO)N3C(=O)CN(C(=O)c4ccncc4)C[C@@H]23)cc1,max activity,at 19.5 µM unless noted,15% [at 0.16 µM]
COc1ccccc1S(=O)(=O)N1CC[C@H]2[C@H](CO)Nc3ccc(-c4ccc(C#N)cc4)cc3[C@H]21,max activity,at 19.5 µM unless noted,19% [at 21 µM]
c1cc(-c2nccn2CCn2ccnc2)ccn1,max activity,at 19.5 µM unless noted,7.6% [at 0.16 µM]
O=C(Nc1ccccc1)c1ncn2c1CN(CC1CC1)S(=O)(=O)c1ccccc1-2,max activity,at 19.5 µM unless noted,-5.31% [at 1.2 µM]
O=C(NCc1ccccc1)c1cc(-c2cnc(N3CCCC3)nc2)cn1CC1CC1,max activity,at 19.5 µM unless noted,-17.4% [at 10 µM]
COc1ccccc1C#Cc1ccc([C@H]2[C@@H](CO)N3CCCCN(C(=O)C4CCC4)C[C@H]23)cc1,max activity,at 19.5 µM unless noted,11% [at 0.16 µM]
CC(C)COC1CC2(CCN(C(=O)c3cccn3C)CC2)C1,max activity,at 19.5 µM unless noted,9.82% [at 0.3 µM]
CN(C)CCOCC12CCCOC1CCN(C(=O)c1cccn1C)C2 (stereo not given),max activity,at 19.5 µM unless noted,-18.9% [at 5 µM]
CC(C)C#Cc1ccc([C@@H]2[C@@H](CO)N3C(=O)CN(C(=O)NC4CCCC4)C[C@H]23)cc1,max activity,at 19.5 µM unless noted,-5.34%
COCC(=O)N1CC(=O)N2[C@H](CO)[C@H](c3ccc(C#CC4CC4)cc3)[C@@H]2C1,max activity,at 19.5 µM unless noted,-9.08% [at 5 µM]
COc1ccc(-c2ccc([C@@H]3[C@@H](CO)N4C(=O)CN(C(=O)C5CC5)C[C@@H]34)cc2)cc1,max activity,at 19.5 µM unless noted,19.5% [at 21 µM]
CN1CCCN(CC2(O)CCNC2)CC1 (stereo not given),max activity,at 19.5 µM unless noted,11.3% [at 0.08 µM]
Cc1cccc(-c2ccc([C@H]3[C@H]4CN(C(=O)c5ccc6c(c5)OCO6)CC(=O)N4[C@H]3CO)cc2)c1,max activity,at 19.5 µM unless noted,11.6%
COc1ccc(-c2ccc3c(c2)[C@H]2[C@H](CCN2C(=O)Nc2ccccc2OC)[C@H](CO)N3C)cc1,max activity,at 19.5 µM unless noted,-12.3% [at 0.6 µM]
Cc1cccc(-c2ccc([C@@H]3[C@@H](CO)N4C(=O)CN(C(=O)c5ccc6c(c5)OCO6)C[C@H]34)cc2)c1,max activity,at 19.5 µM unless noted,-5.13% [at 0.3 µM]
CN1c2ccc(C3=CCCCC3)cc2[C@@H]2[C@@H](CCN2C(=O)C2CCOCC2)[C@H]1CO,max activity,at 19.5 µM unless noted,-17.2% [at 5 µM]
N#Cc1ccc(-c2ccc3c(c2)[C@H]2[C@H](CCN2C(=O)C2CCCCC2)[C@@H](CO)N3)cc1,max activity,at 19.5 µM unless noted,-26.1% [at 5 µM]
N#Cc1ccc(-c2ccc3c(c2)[C@@H]2[C@@H](CCN2C(=O)C2CCCCC2)[C@@H](CO)N3)cc1,max activity,at 19.5 µM unless noted,24.3%
CCc1cnc(N2CCc3cc(C(=O)NCC4CC4)c(N(C)C)nc3CC2)nc1,max activity,at 19.5 µM unless noted,11.8% [at 0.6 µM]
CO[C@@H]1CCN(S(=O)(=O)N(C)C)C[C@@H]1Cc1cccc(C)c1,max activity,at 19.5 µM unless noted,-8.52% [at 10 µM]
CCCCOCCOCCOCc1cc2c(cc1CCC)OCO2,max activity,at 19.5 µM unless noted,-10.5% [at 10 µM]
Cc1nc(N2CCCC2)nc2c1CCN(C(=O)c1ccoc1C)CC2,max activity,at 19.5 µM unless noted,-19.1% [at 10 µM]
Cc1cc2nc(CN3CCCC(CCc4ccc(F)cc4F)C3)cc(=O)n2[nH]1 (stereo not given),max activity,at 19.5 µM unless noted,5.72%
O=C(c1cnccn1)N1CC(=O)N2[C@H](C1)[C@@H](c1ccc(-c3cccc(F)c3)cc1)[C@@H]2CO,max activity,at 19.5 µM unless noted,25.6%
O=C(Nc1ccc(F)cc1)N1CC(=O)N2[C@H](CO)[C@@H](c3ccc(-c4cccc(F)c4)cc3)[C@@H]2C1,max activity,at 19.5 µM unless noted,-6.88%
O=C(Nc1ccc(F)cc1)N1CC(=O)N2[C@H](CO)[C@@H](c3ccc(-c4cccc(F)c4)cc3)[C@H]2C1,max activity,at 19.5 µM unless noted,13.4%
Cc1ccc(-c2ccc([C@H]3[C@H]4CN(C(=O)NC(C)C)CC(=O)N4[C@H]3CO)cc2)cc1,max activity,at 19.5 µM unless noted,-10.6% [at 0.6 µM]
O=C(c1cnccn1)N1CC(=O)N2[C@H](CO)[C@H](c3ccc(-c4cccc(F)c4)cc3)[C@@H]2C1,max activity,at 19.5 µM unless noted,-10.6% [at 0.3 µM]
O=C(c1cnccn1)N1CC(=O)N2[C@H](CO)[C@H](c3ccc(-c4cccc(F)c4)cc3)[C@H]2C1,max activity,at 19.5 µM unless noted,15.4% and 19.8%
C/C=C/c1ccc([C@H]2[C@@H](CO)N3C(=O)CN(C(=O)Nc4ccc(F)cc4)C[C@@H]23)cc1,max activity,at 19.5 µM unless noted,-13% [at 0.16 µM]
O=C(c1cnccn1)N1CC(=O)N2[C@H](C1)[C@H](c1ccc(-c3cccc(F)c3)cc1)[C@@H]2CO,max activity,at 19.5 µM unless noted,-9.23% [at 0.16 µM]
CC1CCCCN1C(=O)c1ccnn1-c1ccc2ccc(-c3ccccc3)cn12 (stereo not given),max activity,at 19.5 µM unless noted,-6.05% [at 5 µM]
CC(=O)O[C@@H]1CC2C(C)(CC[C@H](O)C2(C)C)C2CC[C@]3(C)C(=CC(=O)O[C@H]3c3ccoc3)C21C (stereo not given in full),max activity,at 19.5 µM unless noted,-5.91% [at 10 µM]
CC(C)n1cnc2c(NCC3CC3)nc(C3CCN(C(=O)c4cccc(F)c4F)CC3)cc21,max activity,at 19.5 µM unless noted,5.98% [at 1.2 µM]
Cc1ccccc1-c1ccc(C2[C@@H]3CN(Cc4cocn4)C[C@H]2N3)cc1 (stereo not given in full),max activity,at 19.5 µM unless noted,20.2%
